Test results reported in PubChem BioAssay (Tox21).
“And” between values parts separate entries of the source, which are not always exact repeats. Equal values may be shown once. Records with an inconclusive call do not appear. A call without a number means that no potency is given here. Where a structure was tested more than once in an assay, its records may differ in their call. The source made the active and inactive calls. Calls come from the whole dose curve; as a rule, active = well fitted activation curve with a large enough effect in the repeat runs; inconclusive = weak or mixed curves; inactive = flat fitted curve, though single readings scatter.

Test: A CellTox Green Cytotoxicity Assay to monitor cytotoxicity in HepG2 cells - 16 hour (AID 1224876); note: nearly all actives have a fitted effect of over 45% in size
Conditions: CellTox Green fluorescence; series mostly up to 76.8 µM; cytotoxicity increase: at the top concentration
From the text: National Center for Advancing Translational Sciences [NCATS]
NIH Chemical Genomics Center [NCGC]
U.S. Environmental Protection Agency [EPA]
National Institutes of Environmental Health Sciences [NIEHS]
National Toxicology Program [NTP]
Cell-based models are critical for drug discovery. Determining the natural cytotoxic effects resulting from test compounds is an essential research activity. A CellTox Green Cytotoxicity Assay to monitor cytotoxicity in real time of continues cell culture during 40 hours of the compound treatment was used to screen Tox21 10K library compounds in HepG2 cells. CellTox Green Cytotoxicity Assay is a nonlytic, homogeneous, biofluorescent method to measure cytotoxicity in cell culture after experimental manipulation. The assay system uses a proprietary asymmetric cyanine dye that is excluded from viable cells but preferentially stains the dead cell's DNA. […] Viable cells produce no appreciable increases in fluorescence. Therefore, the fluorescence signal produced by the binding interaction with dead cell DNA is proportional to cytotoxicity.
The mixture of HepG2 cell suspension and reagents were dispensed at 600cells/6 ul/well in 1536-well tissue culture treated black solid bottom plates using a Multidrop dispenser. After the assay plates were incubated at a 37 C/5% CO2 incubator for 5 hours, 23 nL of compounds dissolved in DMSO, positive and negative controls was transferred to the assay plate by a pintool work station. The plates were incubated at 37 C for 40 hours. The fluorescence intensity were measured at 0h, 8h, 16h, 24h, 32h and 40h time points using ViewLux plate reader during compound treatment.
Potency is the fitted concentration of half-maximal effect.

Row | SMILES | Potency | cytotoxicity increase
1 | Cc1cc2nc3c(=O)[nH]c(=O)nc-3n(C[C@H](O)[C@H](O)[C@H](O)CO)c2cc1C | 43.2 µM (active) and 40.5 µM (active) and 11.7 µM (active) | 
2 | COc1c(Cl)c(Cl)c(Cl)c(Cl)c1Cl | inactive | 
3 | C=CC(C)(CCC=C(C)C)OC(C)=O (stereo not given) | inactive | 
4 | CCCCC(CC)COCC1CO1 (stereo not given) | inactive | 
5 | CCC(C)CO (stereo not given) | inactive and 38.9 µM (active) | 
6 | C#C[C@]1(O)CC[C@H]2[C@@H]3CCc4cc(OC)ccc4[C@H]3CC[C@@]21C |  | 18.7% [at 35.3 µM] (inactive)
7 | Nc1ccc(Cl)cc1Cl | inactive | 
8 | C=C(C)C(=O)OCCOC(=O)C(=C)C | inactive | 
9 | CN(C)CCC=C1c2ccccc2CCc2ccccc21 | 24.5 µM (active) | 
10 | Cn1cnc([N+](=O)[O-])c1Sc1ncnc2nc[nH]c12 |  | -13.1% [at 35.3 µM] (inactive)
11 | CCCCC(CC)COC(=O)c1ccc(N(C)C)cc1 (stereo not given) | inactive | 
12 | CCCCNS(=O)(=O)c1ccccc1 | inactive | 
13 | CCOCCOCCO | inactive | 
14 | c1cc(-c2ccncc2)ccn1 | inactive | 
15 | CCCCC(CC)COP(=O)(OCC(CC)CCCC)OCC(CC)CCCC (stereo not given) | inactive | 
16 | O=C(c1ccccc1)c1ccccc1O |  | 6.39% (inactive)
17 | O=CCc1ccccc1 | inactive | 
18 | CC(C)OC=O | inactive | 
19 | CCCCCCCCCC(=O)OC | inactive | 
20 | CC(C)=CCCC(C)CCO (stereo not given) | inactive | 

Row | SMILES | Potency | cytotoxicity increase
21 | c1ccc(Nc2ccccc2)cc1 |  | 19.8% (inactive)
22 | c1cc(N(CC2CO2)CC2CO2)ccc1OCC1CO1 (stereo not given) | inactive | 
23 | COc1cc([C@@H]2c3cc4c(cc3[C@H](O)[C@H]3COC(=O)[C@H]23)OCO4)cc(OC)c1OC |  | -1.43% [at 35.3 µM] (inactive)
24 | CC(CCC(=O)O)(c1ccc(O)cc1)c1ccc(O)cc1 | inactive | 
25 | CC(=O)C1(C)CC2=C(CCCC2(C)C)CC1C (stereo not given) | inactive | 
26 | CC(C(=O)O)c1cccc(C(=O)c2ccccc2)c1 (stereo not given) | inactive | 
27 | Cc1cccc([N+](=O)[O-])c1C | inactive | 
28 | C[Si](C)(C)O[Si](C)(C)C | inactive | 
29 | C#C[C@]1(O)CC[C@H]2[C@@H]3CCC4=Cc5oncc5C[C@]4(C)[C@H]3CC[C@@]21C | inactive | 
30 | Cc1ccc2c(n1)Oc1ccc(C(C)C(=O)OCC(=O)N(C)C)cc1C2 (stereo not given) | inactive | 
31 | OCCO | inactive | 
32 | Cc1[nH]c(=O)c(C#N)cc1-c1ccncc1 |  | 10.1% [at 35.3 µM] (inactive)
33 | CN(C)C(=N)N=C(N)N | inactive | 
34 | CCC(C)(O)CCCC(C)C (stereo not given) | inactive | 
35 | CCCC(=O)O | inactive | 
36 | COC(=O)Nc1nc2ccc(S(=O)c3ccccc3)cc2[nH]1 (stereo not given) | inactive | 
37 | CCCCOCCOCCOCCO | inactive | 
38 | O=P(O)(O)O | inactive | 
39 | c1ccc2c(c1)c1cccc3ccc4cccc2c4c31 | inactive | 
40 | Cc1cccc(C(=O)O)c1 | inactive | 
